Tb PYK inh – qHTS of Trypanosoma Brucei Inhibitors | TbPYK enzyme, Kinase-Glo Plus ATP luminescence, 45 min | AID 624173, 2012 | 410,000 compounds, 0.12% hits | pyruvate kinase (Trypanosoma brucei), Q57TT1 | Potency, µM (doses to about 76.8 µM), most hits filed as inhibitors; also: nearly all actives have a fitted effect of over 50% in size
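Luminescent Kinase-Glo Plus end-point after 45 min room-temperature reaction of T. brucei pyruvate kinase started with 130 uM ADP (final). Buffer TEA 50 mM pH 7.2 with KCl, MgCl2, BSA, Tween-20; titration-based qHTS with fitted concentration-effect curves.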
Giardia FBPA inh – qHTS Assay for Inhibitors of Fructose-1,6-bisphosphate Aldolase from Giardia Lamblia; A8B2U2; Potency, µM (series often up to 59.6 µM), hits mostly inhibitors; AID 2451, 2010; 290,000 compounds, 0.71% hits; purified Giardia FBPA; also: nearly all actives have a fitted effect of over 55% in size
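40 nM FBPA preincubated 10 min at RT with compound (up to 57.5 uM final), then substrate plus GAPDH/TPI/NAD/arsenate coupling and diaphorase/resazurin added. Fluorescence read after 20 min at RT, 525/598 nm.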
Shiga inhibitor – A qHTS for Small Molecule Inhibitors of Shiga Toxin. Vero cells, Shiga toxin protein synthesis inhibition reporter. inhibition, % at 38.7 µM. 290,000 compounds, 9.2% hits. AID 2315, 2010; in the data active = inhibition mostly above about 28%, no sharp cut-off; inactive = mostly below about 43%
LmPK inh – qHTS Assay for Inhibitors of Leishmania Mexicana Pyruvate Kinase (LmPK); Q27686; purified LmPK, Kinase-Glo ATP luminescence, 1 h; Potency, µM (titrated, usually from 57.5 µM), most hits filed as inhibitors; 290,000 compounds, 0.37% hits; AID 1721, 2009
Target sequence (Q27686 whole entry, looked up): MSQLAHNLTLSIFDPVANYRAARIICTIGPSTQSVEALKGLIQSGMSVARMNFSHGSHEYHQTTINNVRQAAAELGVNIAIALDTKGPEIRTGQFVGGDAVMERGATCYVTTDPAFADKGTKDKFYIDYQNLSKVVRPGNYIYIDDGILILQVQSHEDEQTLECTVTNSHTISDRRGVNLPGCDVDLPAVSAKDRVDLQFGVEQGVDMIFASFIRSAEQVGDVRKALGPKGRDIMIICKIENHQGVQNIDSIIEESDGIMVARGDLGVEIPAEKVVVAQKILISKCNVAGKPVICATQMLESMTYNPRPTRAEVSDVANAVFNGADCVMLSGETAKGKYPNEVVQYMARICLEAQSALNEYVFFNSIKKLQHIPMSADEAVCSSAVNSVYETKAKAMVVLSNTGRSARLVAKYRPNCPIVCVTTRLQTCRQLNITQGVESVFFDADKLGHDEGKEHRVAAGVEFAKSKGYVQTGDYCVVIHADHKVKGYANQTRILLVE
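Purified LmPK (0.1 nM) with 0.5 mM PEP and 0.1 mM ADP in imidazole buffer pH 7.2 with MgCl2/KCl, 1 h at room temperature. ATP formed was read by luciferase luminescence and normalized to no-enzyme and uninhibited controls.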
RE007 growth inh – qHTS Assay for Inhibitors of the HIV-1 protein Vpr | S. pombe RE007 Vpr strain, BacTiter-Glo ATP luminescence, 24 h | Potency, µM (series often up to 92.2 µM), most hits filed as inhibitors | 360,000 compounds, 0.21% hits; active = well fitted falling curve with a large enough effect; inconclusive = small, poorly fitted or top-dose-only effect; inactive = no such curve, though single readings can be large or run the other way; also: nearly all actives have a fitted effect of over 50% in size
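Fission yeast strain RE007, carrying one chromosomally integrated HIV-1 vpr copy, was seeded at OD 0.01 in PMG+AL medium with 23 nL pinned compound. After 24 h at 30 °C and 99% humidity, viability was read by BacTiter-Glo luminescence.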
Cycloheximide cs – Cycloheximide Counterscreen for Small Molecule Inhibitors of Shiga Toxin. cell reporter, cycloheximide protein synthesis inhibition counterscreen. max response, %. 300,000 compounds, 12% hits; in the data active = max response mostly above about 13%, no sharp cut-off; inactive = mostly below about 14%; also: read at 38.3 µM for the half of the compounds with a filed dose
Hits are given with their value; – = inactive; ? = inconclusive; · = no result shown; + = active, no number; [ ] = another dose, or the depositor's remark. Only a selection was taken, and hits are over-represented in it overall. Unless noted, calls follow the shape of the dose curve; as a rule, active = well fitted curve in the direction sought with a large enough effect; inconclusive = small, poorly fitted or top-dose-only effect, or another doubt; inactive = no such curve, though single readings can be large; an effect the other way counts as inactive or inconclusive.

SMILES | Tb PYK inh | Giardia FBPA inh | Shiga inhibitor | LmPK inh | RE007 growth inh | Cycloheximide cs
Fc1ccc(/C=N/Nc2ccccn2)cc1 | – | – | 67.7 | – | – | 62.4
COc1ccc(-c2noc(CCCc3ccccc3)n2)cc1OC | – | – | – | – | – | 12
COc1ccc(C(=O)/C=C/c2ccccc2F)c(OC(=O)c2ccc([N+](=O)[O-])cc2)c1 | – | – | – | – | – | 49
CCCc1cc(C(=O)Nc2ccc(CC)cc2)no1 | – | – | 73 | – | – | 54
CC1CCCN(C(=O)C2CCN(Cc3ccc4c(c3)OCO4)CC2)C1 (stereo unspecified) | – | – | – | – | – | –
C=CCC1(CC=C)CC(Cc2cnccn2)N(C(=O)OC(C)(C)C)C1 (stereo unspecified) | – | · | · | · | – | ·
NC(=O)COc1cccc2cccnc12 | – | – | – | – | – | –
C/C(=N\NC(=S)Nc1ccc(C)c(C)c1)c1ccc(N2CCOCC2)cc1 | – | – | 24.3 | – | – | 22.9
Cc1nn(C)c(-c2n[nH]c(=S)n2-c2ccccc2)c1Cl | ? | – | + | – | – | –
C=CCn1c(SCC(=O)Nc2ccc(N3CCOCC3)cc2)nc2ccccc2c1=O | – | · | – | – | – | –
Cc1ccc(NC(=O)C(=O)NCCc2c[nH]c3ccccc23)cc1C | – | – | – | – | – | –
COc1ccc2cc(C(=O)CS(=O)(=O)c3ccccc3)c(=O)oc2c1 | – | · | – | – | – | –
Cc1nc(-c2ccc3c(c2)OCO3)cs1 | – | – | 42.8 | – | – | 16.0
Cc1ccc(C(=O)Nc2nc(=O)n(C(=O)c3ccccc3Cl)s2)cc1 | – | ? | 49 | – | – | 31
CN(CC(=O)Nc1cccc(S(=O)(=O)N(C)C)c1)Cc1ccccc1 | – | – | – | – | – | 23
O=C(Cn1cnc2c(cnn2-c2ccccc2)c1=O)NC1CCCC1 | – | – | – | – | – | –
COc1ccc(-c2nnc(N)s2)cc1OC | – | · | · | · | – | ·
COc1ccc(N2CCN(CC(O)COc3ccccc3C(C)(C)C)CC2)cc1 (stereo unspecified) | – | · | · | · | · | ·
CC(=O)Oc1oc(-c2ccccc2)nc1/C=N/c1ccccn1 | – | – | 87 | ? | – | 47
O=C(O)CCc1ccc(-c2ccc(Br)cc2)o1 | ? | – | 39 | – | ? | –
O=C(NC(=S)Nc1ccc(Cl)cc1)c1ccccc1 | – | – | 72 | – | – | 89
CCN(CC)C1CCN(C(=O)CCc2nnc(CCc3ccccc3)o2)C1 (stereo unspecified) | – | – | – | – | – | –
S=C(NCCc1ccccc1)N1CCN(Cc2ccccc2)CC1 | – | – | – | – | – | 31
Cc1ccc(N=Cc2nc(-c3ccc(C)cc3)oc2O)cc1 | – | – | 97 | – | – | 27
CNc1cncc(-c2ccc(OCCCN(C)C)nc2)n1 | – | · | · | · | – | ·
SMILES | Tb PYK inh | Giardia FBPA inh | Shiga inhibitor | LmPK inh | RE007 growth inh | Cycloheximide cs
CCOC(=O)c1cc(C(=O)Nc2ccc(C)c(F)c2)nn1C | – | – | 61.9 | – | – | 44.3
O=C1OC(c2ccccc2)(N(Nc2ccccc2)c2ccccc2)c2ccccc21 (stereo unspecified) | – | · | · | · | – | ·
Cc1ccc(OCc2cc(C(=O)NCC(C)(C)N3CCOCC3)no2)cc1C | – | · | – | – | – | –
O=C(CNc1ccc(C(F)(F)F)cc1)Nc1cccc(S(=O)(=O)N2CCCCC2)c1 | – | · | · | · | – | ·
O=C(c1cc2cc3ccc(Cl)cc3nc2o1)N1CCN(c2cccc(Cl)c2)CC1 | – | · | · | · | · | ·
CC[C@@H](NC(=O)[C@H](Cc1ccccc1)NC(=O)CC[C@H]1O[C@@H](n2ccc(=O)[nH]c2=O)[C@H](O)[C@@H]1O)c1ccccc1 | – | · | · | · | – | ·
Nc1ccc2c(c1)OC1(CCCC1)O2 | – | – | 99 | – | – | 48
COC(=O)CSc1ccc(-c2nc3ccc(C)cc3[nH]2)cn1 | – | – | – | – | – | 20
COc1ccc(NC(=O)CCN2C(=O)c3ccccc3S2(=O)=O)c(OC)c1 | – | – | – | – | – | –
CCOC(=O)CNC(=O)C1CCN(S(=O)(=O)c2ccc(-c3nn[nH]n3)cc2)CC1 | – | ? | – | – | – | –
COc1ccc(-c2csc(NC(=O)CSc3nc(SC)ns3)n2)cc1 | – | – | 57.2 | – | – | 39.2
c1ccc(CCc2nc(-c3ccccn3)no2)cc1 | – | – | 125 | – | – | 31
C=C1c2ccccc2O[C@H](C(=O)OCC)[C@@H]1CC(C)(C)c1ccccc1 | · | – | – | · | · | –
O=C(N/N=C/c1cccc([N+](=O)[O-])c1)c1cc(-c2ccc3c(c2)OCO3)n[nH]1 | – | – | – | – | – | –
Cc1ccccc1OCCC(=O)Nc1ccc(S(=O)(=O)N2CCCC2)cc1 | – | · | · | · | – | ·
CCc1nccn1-c1cc(C(C)(C)C)nc2c(-c3ccc(Cl)cc3)cnn12 | – | – | – | – | – | –
Cc1ccc(NC(=O)Cn2nnc(-c3nc(-c4ccc(Cl)cc4)no3)c2N)cc1C | – | · | · | · | · | ·
O=C(Nc1ccc2nc(-c3ccc4nc[nH]c4c3)[nH]c2c1)c1cccs1 | – | – | – | – | – | –
COc1ccc(O[C@H]2C=C[C@@H](c3ccccc3)O[C@H]2CO/N=C\C[C@@H]2C=C[C@H](OC(C)=O)[C@H](COC(C)=O)O2)cc1 | · | –[12.9 µM] | · | · | · | ·
COc1ccccc1C(=O)COC(=O)c1cccs1 | – | · | · | · | – | ·
COc1ccccc1Nc1ncc(-c2cccs2)s1 | – | – | 108 | – | – | 40
CSc1nc(N)nc(SCC(=O)Nc2ccc(Cl)cc2)c1C#N | – | – | 43 | – | – | 20
Cc1ccc(C)c(N(CC(=O)NC(C)C)C(=O)CCC(=O)Nc2ccccn2)c1 | – | – | – | – | – | –
N#C/C(=C\c1ccc(OC(F)F)cc1)C(=O)N1CCCCC1 | – | – | 46 | – | – | 27
CC(C)(C)c1ccccc1OCC(=O)NCc1ccccc1 | – | – | · | – | – | –
SMILES | Tb PYK inh | Giardia FBPA inh | Shiga inhibitor | LmPK inh | RE007 growth inh | Cycloheximide cs
O=C(/C=C/Sc1ccccc1)c1ccc(Cl)cc1 | – | – | 116 | – | ? | 68
COc1ccccc1NC(=O)c1cc2ccccc2o/c1=N\O | – | – | – | – | – | –
c1ccc(CSc2ccc(-c3ccco3)nn2)cc1 | – | – | – | – | – | 26
O=C(O)c1ccc(NNC(=S)Nc2cc(C(F)(F)F)ccc2Cl)cc1 | – | ? | 59 | – | – | 36
CC1CCc2nc(NC(=O)c3ccco3)sc2C1 (stereo unspecified) | – | – | – | – | ? | –
Cc1ccc(S(=O)(=O)CCC(=O)c2cccc([N+](=O)[O-])c2)cc1 | ? | – | – | – | 5.6µM | –
COCCCNC(=O)C(C)n1c2ccccc2c2cnn(C)c(=O)c21 (stereo unspecified) | – | · | · | · | · | ·

Bioassay records: PubChem BioAssay, National Center for Advancing Translational Sciences (NCATS)
